Measurements published in PubChem BioAssay.
For part of these data: Results with a measured potency or affinity are listed apart. Calls of active or inactive are those of the source.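 Rule for the calls, unless noted: active = calcium signal cut by more than 3 SD below the full-agonist control yet still positive, in both repeats and the earlier primary screen; inactive = the rest.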

Legend:
[1] = system: TRPC4 beta (transient receptor potential cation channel C4), mouse; experiment: activators of mouse TRPC4 channel, confirmation, cell-based, Fluo4 calcium, HEK293 TRPC4beta/mu-opioid, duplicates, 10 µM (AID 2426;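 active = fluorescence ratio normalized to control raised more than 50% in primary screen plus both repeat runs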); conditions: Fluo4 calcium fluorescence, at 10 µM; stronger effect = higher value
[2] = system: transient receptor potential cation channel C4 beta (TRPC4), mouse; experiment: activators of mouse TRPC4 channel, confirmation, cell-based, second round, Fluo4, HEK293 TRPC4beta/mu-opioid, 1 µM (AID 2461;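 active = primary screen active and over 50% activation in each of two duplicate runs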); conditions: Fluo4 calcium fluorescence, at 1 µM; stronger effect = higher value
[3] = system: TRPC4 (transient receptor potential cation channel C4 beta), mouse; experiment: positive allosteric modulators of mouse TRPC4, confirmation, cell-based, second round, Fluo-4, HEK293 TRPC4beta/mu-opioid, 1 µM (AID 2554;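 active = primary screen hit whose fluorescence ratio, in both repeats, exceeds the weak agonist control mean by 3 SD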); conditions: DAMGO EC20, Fluo-4 calcium flux, at 1 µM; stronger effect = higher value
[4] = system: TRPC4 beta (transient receptor potential cation channel C4), mouse; experiment: positive allosteric modulators of mouse TRPC4, confirmation, cell-based, Fluo-4, HEK293 TRPC4beta/mu-opioid (AID 2555;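 active = primary screen hit whose calcium fluorescence ratio, in both repeats, exceeds the weak agonist control mean by 3 SD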); conditions: DAMGO EC20, Fluo-4 calcium flux, at 10 µM; stronger effect = higher value
[5] = biological target: Short transient receptor potential channel 4 (Mus musculus) (UniProt Q9QUQ5); experiment: inhibitors of mouse TRPC4 channel, confirmation, cell-based, Fluo4, HEK293 TRPC4beta/mu-opioid (AID 2636); conditions: DAMGO, Fluo4 calcium flux, at 10 µM; stronger effect = higher value
[6] = biological target: Short transient receptor potential channel 4 (Mus musculus) (UniProt Q9QUQ5); experiment: inhibitors of mouse TRPC4 channel, confirmation, cell-based, second round, Fluo4, HEK293 TRPC4beta/mu-opioid, 1 µM (AID 2637;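 active = calcium signal ratio cut to more than 3 SD under the fully stimulated control mean yet still positive, in both repeats and the primary screen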); conditions: Fluo4 calcium flux, DAMGO, at 1 µM; stronger effect = higher value
[7] = biological target: Short transient receptor potential channel 4 (Mus musculus) (UniProt Q9QUQ5); experiment: mouse TRPC4 channel activators, dose response, cell-based, HEK293 TRPC4/mu-opioid, Fluo-4 calcium (AID 434937;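 active = primary screen activator hit with a dose response curve and TRPC4 channel activation at any tested dose; inactive = no activation, no dose response, or not a primary hit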)
[8] = biological target: Short transient receptor potential channel 4 (Mus musculus) (UniProt Q9QUQ5); experiment: TRPC4 positive allosteric modulators, dose response, cell-based, HEK293 TRPC4/mu-opioid, Fluo-4 calcium, EC20 DAMGO (AID 434941;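 active = earlier screen potentiator hit that boosts the TRPC4 ion channel at some dose, with a dose response; inactive = no potentiation, no dose response, or not a prior hit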;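 note: calcium entry triggered by an EC20 dose of DAMGO at the co-expressed mu-opioid receptor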)
[9] = biological target: Short transient receptor potential channel 4 (Mus musculus) (UniProt Q9QUQ5); experiment: mouse TRPC4 channel inhibitors, dose response, cell-based, HEK293 TRPC4/mu-opioid, Fluo-4 calcium (AID 434942;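 active = primary screen inhibitor hit that blocks the TRPC4 channel at some tested dose, yielding a dose curve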)
[10] = biological target: Short transient receptor potential channel 6 (Mus musculus) (UniProt Q61143); experiment: inhibition of mouse TRPC6 channel, confirmation, selectivity assay for TRPC4 inhibitor project, cell-based, HEK293, membrane potential dye, duplicate (AID 434948;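 active = active in primary screen and both duplicates, each dropping signal beyond three positive-control SD with fluorescence still positive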); conditions: HEK293 TRPC6, membrane potential dye fluorescence, at 10 µM, stimulated with maximal-effect acetylcholine; stronger effect = higher value
[11] = biological target: Short transient receptor potential channel 6 (Mus musculus) (UniProt Q61143); experiment: activation of mouse TRPC6 channel, confirmation, selectivity assay for TRPC4 activator project, cell-based, HEK293, membrane potential dye, duplicate (AID 434950;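 active = membrane potential signal rise above negative control mean plus 3 SD in both duplicates, also active in the earlier TRPC4 screen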); conditions: HEK293 TRPC6, membrane potential fluorescence, at 10 µM; stronger effect = higher value
[12] = biological target: Short transient receptor potential channel 6 (Mus musculus) (UniProt Q61143); experiment: TRPC6 potentiation by TRPC4 potentiator hits, confirmation, selectivity assay for TRPC4 potentiator project, HEK293 cells, membrane potential dye, duplicate (AID 434952;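 active = compound raising the membrane signal above positive-control mean plus 3 SD in both repeats, and a primary screen hit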); conditions: HEK293 TRPC6, membrane potential dye fluorescence, at 10 µM, maximal acetylcholine added after compound; stronger effect = higher value
[13] = biological target: Short transient receptor potential channel 4 (Mus musculus) (UniProt Q9QUQ5); experiment: calcium flux activators in TRPC4/5HT1a cells, counter-screen for TRPC4 activator project, cell-based, second counter screen, HEK293 TRPC4/5HT1a, Fluo-4 (AID 434977;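 active = calcium signal rise above buffer-control mean plus 5 SD in both duplicates, and also a hit in the primary screen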); conditions: Fluo-4 calcium flux, at 10 µM; stronger effect = higher value
[14] = calcium flux inhibitors in TRPC4/5HT1a cells, confirmation, counter-screen for TRPC4 inhibitor project, cell-based, second counter screen, HEK293 TRPC4/5HT1a, Fluo-4 (AID 434978;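 active = primary screen active whose calcium signal fell more than 3 SD beyond the full-serotonin control mean in both duplicate plates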;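 note: serotonin given first at submaximal then at maximal dose after compound preincubation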); conditions: Fluo-4 calcium flux, at 10 µM, serotonin added to trigger calcium flux; stronger effect = higher value
[15] = system: TRPC4 (mouse), co-expressed with 5HT1a in HEK293; experiment: calcium flux potentiators in TRPC4/5HT1a cells, confirmation, counter-screen for TRPC4 potentiator project, cell-based, second counter screen, HEK293 TRPC4/5HT1a, Fluo-4 (AID 434979;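 active = signal rise over 3 SD above mean of control wells given weak agonist, in both repeats and first screen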); conditions: Fluo-4 calcium flux, at 10 µM, serotonin added at its EC20 dose; stronger effect = higher value
[16] = calcium flux activation in mu-opioid HEK293 cells, confirmation, counter-screen for TRPC4 activator project, cell-based, HEK293 mu-opioid receptor line (AID 449723;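 active = hit in primary screen, with calcium signal over 5 SD above buffer well mean in both duplicates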;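 note: counter screen cells carry the mu-opioid receptor alone and lack TRPC4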); conditions: Fluo-4 calcium fluorescence, at 10 µM; stronger effect = higher value
[17] = calcium flux enhancement in mu-opioid HEK293 cells, confirmation, counter-screen for TRPC4 allosteric potentiator project, cell-based, HEK293 mu-opioid receptor line (AID 449724;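 active = calcium signal rise more than 3 SD above the low-dose agonist control mean, in both duplicate plates and the primary screen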); conditions: Fluo-4 calcium flux, at 10 µM, compound added before EC20 DAMGO stimulus; stronger effect = higher value

Measured: potentiation

Sequence of Short transient receptor potential channel 6 (Mus musculus) (Q61143 whole entry, looked up): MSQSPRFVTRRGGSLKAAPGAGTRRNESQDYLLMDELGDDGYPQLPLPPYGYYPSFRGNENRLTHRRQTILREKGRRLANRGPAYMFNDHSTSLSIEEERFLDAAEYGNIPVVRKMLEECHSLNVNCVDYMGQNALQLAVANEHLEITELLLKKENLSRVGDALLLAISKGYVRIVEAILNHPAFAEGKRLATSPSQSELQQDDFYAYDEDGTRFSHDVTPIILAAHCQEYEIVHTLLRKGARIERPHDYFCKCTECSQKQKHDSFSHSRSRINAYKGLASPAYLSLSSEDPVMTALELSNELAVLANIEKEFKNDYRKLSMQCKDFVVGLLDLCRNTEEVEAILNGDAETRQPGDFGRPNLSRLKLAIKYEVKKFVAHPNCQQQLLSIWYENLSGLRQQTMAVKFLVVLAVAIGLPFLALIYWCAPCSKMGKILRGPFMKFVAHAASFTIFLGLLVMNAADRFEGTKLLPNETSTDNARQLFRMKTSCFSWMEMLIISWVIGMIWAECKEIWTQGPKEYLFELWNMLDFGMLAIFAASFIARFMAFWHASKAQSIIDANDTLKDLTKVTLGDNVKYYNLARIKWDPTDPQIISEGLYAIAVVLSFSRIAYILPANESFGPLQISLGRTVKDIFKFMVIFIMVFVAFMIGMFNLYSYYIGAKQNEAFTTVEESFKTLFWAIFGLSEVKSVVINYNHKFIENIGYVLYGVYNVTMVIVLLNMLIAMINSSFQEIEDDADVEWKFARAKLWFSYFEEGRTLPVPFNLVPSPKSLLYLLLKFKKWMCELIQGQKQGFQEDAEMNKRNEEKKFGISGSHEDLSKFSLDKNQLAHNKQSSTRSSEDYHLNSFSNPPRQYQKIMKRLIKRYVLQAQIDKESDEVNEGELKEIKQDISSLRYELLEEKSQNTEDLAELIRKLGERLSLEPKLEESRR
Sequence of Short transient receptor potential channel 4 (Mus musculus) (Q9QUQ5 whole entry, looked up): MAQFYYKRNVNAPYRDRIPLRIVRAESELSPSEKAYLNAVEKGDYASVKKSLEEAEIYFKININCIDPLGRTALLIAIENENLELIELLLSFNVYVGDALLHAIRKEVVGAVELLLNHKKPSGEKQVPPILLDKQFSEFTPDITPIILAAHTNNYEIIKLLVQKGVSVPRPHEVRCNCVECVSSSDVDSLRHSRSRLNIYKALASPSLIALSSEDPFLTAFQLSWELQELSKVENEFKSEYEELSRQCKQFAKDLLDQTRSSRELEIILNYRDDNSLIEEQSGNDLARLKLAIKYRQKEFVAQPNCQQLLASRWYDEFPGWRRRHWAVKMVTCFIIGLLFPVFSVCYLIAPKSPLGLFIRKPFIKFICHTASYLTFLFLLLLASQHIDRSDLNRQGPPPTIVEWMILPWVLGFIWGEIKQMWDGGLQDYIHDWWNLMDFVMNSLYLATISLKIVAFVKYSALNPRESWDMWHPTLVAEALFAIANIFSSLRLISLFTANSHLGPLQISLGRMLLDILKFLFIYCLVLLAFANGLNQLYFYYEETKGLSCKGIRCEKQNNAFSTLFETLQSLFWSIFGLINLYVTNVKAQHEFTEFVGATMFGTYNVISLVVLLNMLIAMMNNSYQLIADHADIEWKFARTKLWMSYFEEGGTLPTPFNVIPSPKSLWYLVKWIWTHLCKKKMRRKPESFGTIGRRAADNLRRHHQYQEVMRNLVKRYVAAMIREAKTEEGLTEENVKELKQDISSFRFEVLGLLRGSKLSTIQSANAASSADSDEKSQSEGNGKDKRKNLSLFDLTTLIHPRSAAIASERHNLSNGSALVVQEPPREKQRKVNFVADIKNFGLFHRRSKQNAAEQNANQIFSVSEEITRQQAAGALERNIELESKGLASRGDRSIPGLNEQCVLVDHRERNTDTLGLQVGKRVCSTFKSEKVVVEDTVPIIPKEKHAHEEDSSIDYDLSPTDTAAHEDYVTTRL

COc1ccc(CN(C2CCCCC2C)S(=O)(=O)c2ccc(S(=O)(=O)N(C)C)cc2)cc1OC (configuration not stated)
active: [4] 12% | [15] 5.84%
inactive: all other assays above

CC(=O)c1ccc(N2CCN(C(=O)CCS(=O)(=O)c3ccc4c(c3)NC(=O)CS4)CC2)cc1
active: [15] 20.9%
inactive: all other assays above

CCOC(=O)C1=NNC(C(=O)c2ccc(Cl)cc2)C1c1ccc(OC)cc1 (configuration not stated)
active: [15] 8.48%
inactive: all other assays above

Oc1ccc(-c2[nH]ncc2-c2ccc(Br)cc2)c(O)c1
inactive: all assays above

O=C(c1ccncc1)N1c2ccccc2Sc2ccccc21
inactive: all assays above

Cc1ccc(NC(=O)c2cccs2)cc1
inactive: all assays above
